We go through 28 compounds from PubChem BioAssay (NCATS).

Molecules are shown by their SMILES. Records with an inconclusive call do not appear. Calls of active or inactive are those of the source. Calls come from the whole dose curve; as a rule, active = well fitted curve in the direction sought with a large enough effect; inconclusive = small, poorly fitted or top-dose-only effect, or another doubt; inactive = no such curve, though single readings can be large; an effect the other way counts as inactive or inconclusive.

Assay [1] deals with MCC-13. In words: qHTS assay to identify novel small-molecules to repurpose for Merkel cell carcinoma treatment (AID 1296009). Note: nearly all actives have a fitted effect of over 60% in size. Note: potency is the fitted concentration of half-maximal effect. The settings on record: MCC and control cell lines, CellTiter-Glo viability, 72 h; series mostly up to 46 µM. The method, boiled down: (§1)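 72 hr, 37 degree celsius; NPC 8-pt / MIPE 11-pt dose response; compound pinned in DMSO; CellTiter-Glo, 10 min RT, luminescence; normalized to no-cell and DMSO controls.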
In general terms: Quantitative high-throughput screening tests each substance at several concentrations.

The test system of assay [2] is MCC-26. The description is as above. The settings on record: MCC and control cell lines, CellTiter-Glo viability, 72 h; series mostly up to 46 µM. The method, boiled down:
as §1

In assay [3] the test system is MKL-1. Described as above. The note with it: MCC and control cell lines, CellTiter-Glo viability, 72 h; series mostly up to 46 µM. The method, boiled down: as §1
(Cellular ATP, detected with luciferase, serves as a proxy for viable cell number.)

In assay [4] the test system is MKL-2. Described as above. The note with it: MCC and control cell lines, CellTiter-Glo viability, 72 h; series mostly up to 46 µM. In short, it runs like this:
as §1

Assay [5] concerns NIH3T3. The assay is described as above. The note with it: MCC and control cell lines, CellTiter-Glo viability, 72 h; series mostly up to 44.8 µM. In short, it runs like this:
as §1

Assay [6] deals with UISO. The assay is described as above. The note with it: MCC and control cell lines, CellTiter-Glo viability, 72 h; series mostly up to 46 µM. The method, boiled down:
as §1

The subject of assay [7] is WaGa. The assay is described as above. The settings on record: MCC and control cell lines, CellTiter-Glo viability, 72 h; series mostly up to 46 µM. In short, it runs like this: as §1
The test system of assay [8] is C33A. The experiment in a line: Primary qHTS to identify gynecologic anti-cancer compounds using libraries of approved drugs and bioactive compounds (AID 1345084). Note: nearly all actives have a fitted effect of over 55% in size. The settings on record: Gynecologic cancer cell panel viability, ATPlite luminescence, 48 h; series mostly up to 57.5 µM. In short, it runs like this: (§2)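 Measured: luminescence after ATPlite addition (15 min, RT). Exposure: 48 h, 37 C, 5% CO2.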

The subject of assay [9] is JEG-3. The description is as above. The settings on record: Gynecologic cancer cell panel viability, ATPlite luminescence, 48 h; series mostly up to 57.5 µM. In short, it runs like this:
as §2

Assay [10] deals with OV90. Described as above. The settings on record: Gynecologic cancer cell panel viability, ATPlite luminescence, 48 h; series mostly up to 57.5 µM. The method, boiled down:
as §2

Assay [11] relates to CASKI. The assay is described as above. The note with it: Gynecologic cancer cell panel viability, ATPlite luminescence, 48 h; series mostly up to 57.5 µM. In short, it runs like this:
as §2

Assay [12] concerns Es-2. The description is as above. The settings on record: Gynecologic cancer cell panel viability, ATPlite luminescence, 48 h; series mostly up to 57.5 µM. In short, it runs like this:
as §2

The subject of assay [13] is HeLa. The description is as above. The note with it: Gynecologic cancer cell panel viability, ATPlite luminescence, 48 h; series mostly up to 57.5 µM. The method, boiled down: as §2
Assay [14] deals with Hek293T. Described as above. The note with it: Gynecologic cancer cell panel viability, ATPlite luminescence, 48 h, control line for the selectivity index; series mostly up to 57.5 µM. The method, boiled down: as §2
Assay [15] has as its system PA-1. The assay is described as above. The note with it: Gynecologic cancer cell panel viability, ATPlite luminescence, 48 h; series mostly up to 57.5 µM. The method, boiled down:
as §2

Assay [16] relates to SKOV3. Described as above. The settings on record: Gynecologic cancer cell panel viability, ATPlite luminescence, 48 h; series mostly up to 57.5 µM. The method, boiled down: as §2
Assay [17] deals with Tov-21-G. Described as above. The settings on record: Gynecologic cancer cell panel viability, ATPlite luminescence, 48 h; series mostly up to 57.5 µM. The method, boiled down:
as §2

Assay [18] has as its system Tov112D. The assay is described as above. The settings on record: Gynecologic cancer cell panel viability, ATPlite luminescence, 48 h; series mostly up to 57.5 µM. In short, it runs like this: as §2
The test system of assay [19] is CAOV3. Described as above. The settings on record: Gynecologic cancer cell panel viability, ATPlite luminescence, 48 h; series mostly up to 57.5 µM. In short, it runs like this: as §2

As to `Cc1cc2c(cc1C1(c3ccc(C(=O)O)cn3)CC1)C(C)(C)CCC2(C)C`, the Potency entry in assay [1], in [2], in assay [3], in assay [4], in assay [5] and in [6] was “inactive” in each case. For the same compound, the Potency entry in [7], in assay [8], in assay [9] and in [10] was “inactive” in each case.

As for `OC1CCC(Nc2ncc3nc(Nc4c(F)cc(F)cc4F)n([C@@H]4CCOC4)c3n2)CC1` (stereo not given in full), the Potency result in assay [1], in assay [2], in assay [3], in assay [4], in assay [5] and in assay [6] was “inactive” in each case. Also, in assay [7], the Potency entry was “inactive”.

As for `CN(C)CCOc1ccc(C(=C(CCCl)c2ccccc2)c2ccccc2)cc1`, the Potency result in [1], in assay [2], in assay [3], in [4], in assay [5] and in assay [6] was “inactive” throughout. Also, the Potency entry in [7] is “inactive”.

For `COc1ccc(CCN(C)CCCOc2ccc(S(=O)(=O)c3[nH]c4ccccc4c3C(C)C)cc2)cc1OC`, the Potency entry in [1] and in [2] was “inactive” each time.

`Cc1cc(OCCCS(C)(=O)=O)cc(C)c1-c1cccc(COc2ccc3c(c2)OC[C@H]3CC(=O)O)c1`: the Potency result in assay [1], in [2] and in assay [3] was “inactive” throughout.

Regarding `O=C(Nc1ncc(SCCN2CCCC2)s1)[C@]1(c2ccc(S(=O)(=O)C3CC3)cc2)C[C@@H]1C1CCCCC1`, the Potency entry in assay [1] is “inactive”.

On to `COc1ccc(CCC(=O)Nc2nc3ccc(Cl)cc3s2)cc1OC`, for which the Potency result in [1], in assay [2], in assay [3], in assay [4], in [5] and in [6] was “inactive” in each case. Further, the Potency result in assay [7], in assay [8], in assay [11], in assay [12], in [13] and in [14] was “inactive” in each case. Also, the Potency entry in assay [9], in assay [10], in [15], in assay [16], in assay [17] and in assay [18] was “inactive” throughout.

Consider `Clc1ccc(COC(Cn2ccnc2)c2ccc(Cl)cc2Cl)c(Cl)c1` (stereo not given), for which the Potency result in assay [1], in [2], in assay [3] and in [4] was “inactive” throughout.

For `CCN1CCN(c2ccc(Nc3cc(N(C)C(=O)Nc4c(Cl)c(OC)cc(OC)c4Cl)ncn3)cc2)CC1`, the Potency entry in [1], in assay [2], in assay [3], in assay [4], in [5] and in assay [7] was “inactive” throughout. For the same compound, the Potency result in [8], in assay [19], in [11], in assay [12], in assay [14] and in assay [9] was “inactive” each time. In addition, the Potency entry in assay [10], in assay [15] and in assay [18] was “inactive” each time.

With `CN1[C@H]2CC[C@H]1CC(OC(=O)c1c[nH]c3ccccc13)C2` (stereo not given in full), the Potency result in assay [1], in assay [2], in assay [3], in assay [4], in [5] and in assay [6] was “inactive” in each case. The Potency result in assay [7] is “inactive”.

Regarding `Cc1nc2c([nH]1)CCN(C(=O)c1ccc(NC(=O)c3ccccc3-c3ccccc3)cc1)c1ccccc1-2`, the Potency entry in assay [1], in [2], in [3], in assay [4], in [5] and in assay [6] was “inactive” in each case. Besides, the Potency entry in assay [7], in [8], in [19], in [11], in assay [12] and in assay [13] was “inactive” each time. Also, the Potency result in assay [14], in assay [9], in [10], in assay [15], in assay [16] and in [17] was “inactive” in each case. Further, in assay [18], the Potency entry was “inactive”.

On to `CC(O)=C(C#N)C(=O)Nc1ccc(C(F)(F)F)cc1`, for which the Potency entry in assay [1] and in assay [2] was “inactive” throughout.

As to `CN1CCN2c3ncccc3Cc3ccccc3C2C1` (stereo not given), the Potency entry in [1], in assay [2], in [3], in assay [4], in assay [5] and in assay [6] was “inactive” in each case. In addition, the Potency result in assay [7] was “inactive”.

For the compound `Cc1ccc(NC(=O)c2ccc(CN3CCN(C)CC3)cc2)cc1Nc1nc(-c2cccnc2)cs1`, the Potency result in [1], in assay [2] and in [3] was “inactive” throughout.

Consider `Cn1c(=O)c(-c2c(Cl)cccc2Cl)cc2cnc(Nc3cccc(C(=O)O)c3)nc21`, for which the Potency result in assay [1], in assay [2], in [3], in assay [4], in assay [5] and in [6] was “inactive” throughout. The Potency entry in [7], in [8], in [11], in [12], in [13] and in assay [14] was “inactive” each time. Besides, the Potency result in assay [9], in assay [10], in assay [15] and in assay [18] was “inactive” in each case.

Consider `C[C@H]1COC2=C1C(=O)C(=O)c1c2ccc2c1CCCC2(C)C`, for which the Potency entry in assay [1], in assay [2], in assay [3], in [4], in assay [5] and in assay [6] was “inactive” in each case. Also, the Potency result in assay [7] is “inactive”.

Take `COc1ccc2c(c1)c(C1=C(c3c[nH]c4ccccc34)C(=O)NC1=O)cn2CCCN(C)C`: the Potency result in [1] is “inactive”.

`CCC(=C(CC)c1ccc(O)cc1)c1ccc(O)cc1`: the Potency entry in assay [1], in assay [2] and in assay [3] was “inactive” throughout.

Consider `CC(NCCc1ccc(O)cc1)C(O)c1ccc(O)cc1` (stereo not given), for which the Potency result in assay [1], in assay [2], in assay [3], in assay [4], in assay [5] and in assay [6] was “inactive” in each case. In addition, the Potency entry in assay [7] is “inactive”.

Turning to `Oc1ccc(C=Cc2cc(O)cc(O)c2)cc1`, the Potency entry in assay [1], in [2] and in assay [3] was “inactive” in each case.

Consider `NC(=O)c1ccc(N(C(N)=O)c2c(F)cccc2F)nc1-c1ccc(F)cc1F`, for which the Potency entry in assay [1], in [2], in assay [3], in [4], in assay [5] and in assay [6] was “inactive” throughout. Moreover, the Potency result in assay [7], in assay [8], in assay [11], in assay [12], in assay [13] and in assay [14] was “inactive” in each case. For the same compound, the Potency result in assay [9], in [10], in assay [15], in assay [16], in assay [17] and in [18] was “inactive” throughout.

Take `CCOC(=O)N1c2ccc(C(F)(F)F)cc2[C@@H](N(Cc2cc(C(F)(F)F)cc(C(F)(F)F)c2)C(=O)OC)C[C@H]1CC`: the Potency result in [1], in assay [2], in [3], in [4], in assay [5] and in assay [6] was “inactive” each time. Besides, in assay [7], the Potency entry was “inactive”.

Take `CCCCC[C@H](O)C=C[C@H]1[C@H](O)CC(=O)[C@H]1CCCCCCC(=O)O`: the Potency result in assay [1], in assay [2] and in assay [3] was “inactive” throughout.

Take `CCCCN(CCCC)CC(O)c1cc(Cl)cc2c1-c1ccc(Cl)cc1C2=Cc1ccc(Cl)cc1` (stereo not given): the Potency entry in assay [1], in [2], in [3], in assay [4], in assay [5] and in assay [6] was “inactive” each time. The Potency entry in assay [7] is “inactive”.

Turning to `COc1cc(N2CCN(C)CC2)ccc1Nc1nc(N)c(C(=O)c2c(Cl)cccc2Cl)s1`, the Potency result in assay [1], in [2], in [3], in assay [4], in [6] and in [7] was “inactive” each time.

Take `Cc1ccc(S(=O)(=O)Nc2nc3ccccc3nc2Nc2ccc3nsnc3c2)cc1`: the Potency entry in assay [1], in assay [2] and in assay [4] was “inactive” each time. The Potency was 1.82 µM (active) in assay [3] and 5.12 µM (active) in assay [6].

Turning to `Cn1c(=O)c(Oc2ccc(F)cc2F)cc2cnc(NC3CCOCC3)nc21`, the Potency result in assay [1], in assay [2], in [3], in assay [4], in assay [6] and in assay [7] was “inactive” throughout.

Consider `CC(C)(F)C[C@H](N[C@@H](c1ccc(-c2ccc(S(C)(=O)=O)cc2)cc1)C(F)(F)F)C(=O)NC1(C#N)CC1`, for which the Potency result in [1], in assay [2], in assay [3], in assay [4], in assay [6] and in [7] was “inactive” throughout.
